PubChem BioAssay (NCI)
Where “and” joins values, the source holds several entries; their conditions need not be identical. Equal entries are not always repeated. The panel holds about 83,000 compounds, 20% with a hit somewhere; the sample as a whole holds those more often.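 Note: values are percent growth. 100 is the growth of untreated cells, values between 100 and 0 indicate rising inhibition; between -100 and 0 indicates cell death.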 A number with no mark means an inactive call. Calls of active or inactive are those of the source. Rule for the calls: active = growth percent below 10; inactive = the rest.

These molecules were tested on MDA-MB-468 breast (assay: NCI-60 one-dose screen, 48 h (100 = growth as untreated, 0 = no growth, -100 = all killed)). Settings: 10 µM unless noted.

SMILES | growth
CN(C)C(C(N)=O)c1ccc(Cl)cc1 (configuration not stated) | 99.2%
O=C(Nc1ccccc1C(F)(F)F)C1=NCCCCN1 | 94.8%
CCCCCCCCCCCC[n+]1ccccc1 (tested in a mixture with another compound) | -37.6% (active)
Oc1ccc(/C=N\Nc2ccccn2)c(O)c1 | 9.5% (active)
COC(=O)CNC(=O)[C@@H](OC)[C@@H]1Cc2cc3cc(OC4CC(OC5CC(O)C(O)C(C)O5)C(O)C(C)O4)c(C)c(O)c3c(O)c2C(=O)[C@H]1OC1CC(OC2CC(OC3CC(C)(O)C(O)C(C)O3)C(O)C(C)O2)C(O)C(C)O1 (some centres not stated) | -22.3% (active)
S=C(NCc1ccccc1)N1CCC(CCCC2CCN(C(=S)NCc3ccccc3)CC2)CC1 | 69.1%
CCOC(=O)c1c(NC(=O)c2cccc(C(F)(F)F)c2)sc2c1CCC(=O)C2 | -9.5% (active)
COc1ccc(-n2c(SCc3nnc(NC(=O)c4ccc(Br)cc4)s3)nc3cc(OC)c(OC)cc3c2=O)cc1 | 93.6%
CCN1CCC2(CC1)NC(=O)c1c(c3ccc(Cl)c(Cl)c3n1C)C2C#N (configuration not stated) | -16.3% (active)
C/C(=C(/c1ccc(O)cc1)c1ccc(OCCN(C)C)cc1)c1ccccc1 | 58.4%
CC(C)=CC/C=C(/C)[C@H]1CC[C@]2(C)[C@@H]1CC[C@@H]1[C@@]3(C)CCC(=O)NC(C)(C)[C@@H]3CC[C@]12C | -17.7% [100 µM] (active)
CC[C@H](C)[C@H](N)C(=O)O | 99.9%
CCC(C)/C(=C\C#N)NCCCN/C(=C/C#N)C(C)CC (configuration not stated) | 108%
O=NN(CC(=O)NNc1ccccc1)CC(=O)NNc1ccccc1 | 77.7%
CCN(CC)CCCNc1nc(C)cc(Nc2ccc3nc(C)cc(N)c3c2)n1 | 117%
Oc1ccc(N=Nc2ccccn2)c(O)c1 | -2.78% (active)
CNCCCn1c2c(c3ccc(Cl)cc3c1=O)C(=O)c1cc(OC)cnc1-2 | 67.2%
Fc1[nH]nc2ccc([C@@H]3Nc4ccc5[nH]ncc5c4[C@H]4C5CCC(C5)[C@@H]34)cc12 (some centres not stated) | 16%
CCN(CC)CCOC(=O)Nc1ccccc1Cl | 104%

SMILES | growth
COc1cc(NCC(C)(O)CN(CC(C)C)CC(C)C)c2nc(C)ccc2c1 (configuration not stated) | -11.4% (active)
CCC1CCC(C)NC1 (configuration not stated) | 92.4%
CN(C)c1ccc(/C=C(\C#N)c2cc3ccccc3n2C)cc1 | 31.8%
C[C@H](NC(=O)c1snnc1C1CC1)c1c(F)cccc1Cl | 99.4%
CCOC(=O)C1=C(C)NC(C)=C(C(=O)OCc2ccccc2)C1c1cccc(C#N)c1 (configuration not stated) | 16%
Cc1ccc2c(n1)C(=O)C(Cl)=C(Nc1ccccc1C(C)C)C2=O | 34.9%
COc1cc(-c2ccc3cc(OC)c(OC)c(OC)c3c2)cc(OC)c1OC | 31.6%
COc1c(CNC(=O)CCl)cc2[nH]c(C)cc2c1CNC(=O)CCl | 53.4%
C=C1C(=O)O[C@H]2[C@H]1CC/C(CNC(=O)/C1=C/CC[C@@]3(C)O[C@H]3[C@H]3OC(=O)C(=C)[C@@H]3CC1)=C\CC[C@@]1(C)O[C@@H]21 | 42.9%
O=C1/C(=C/N2N=C(c3ccc4ccccc4c3)CC2c2ccccc2O)SC(=S)N1c1cccnc1 (configuration not stated) | 7.52% (active)
CC[C@H](Nc1nc(N)nc(C)c1C#N)c1nc2cccc(NCc3ccc(C(=O)NO)cc3)c2c(=O)n1-c1ccccc1 | 3.26% (active)
C=C(C)[C@@H]1CC[C@]2(C(=O)O)CC[C@]3(C)[C@H](CC[C@@H]4[C@@]5(C)C/C(=C/c6ccccn6)C(=O)C(C)(C)[C@@H]5CC[C@]43C)[C@@H]12 | 9.64% (active)
C#C[C@]1(O)CC[C@H]2[C@@H]3CC=C4c5sc(Nc6ccc(Cl)cn6)nc5CC[C@]4(C)[C@H]3CC[C@@]21C | 68.4%
CCOC(=O)C12CCCC1=CC(=O)CC2 (configuration not stated) | 110%
CN1CCCC1c1cccnc1 (configuration not stated) | 97.1%
C/C(=C(/c1ccc(O)cc1)c1ccc(OCCN2CCCC2)cc1)c1ccccc1 | 34.7%
COc1cc(NS(C)(=O)=O)ccc1Nc1c2ccccc2nc2ccccc12 | -3.7% (active) and -17.8% (active)
C[C@@H]1N=C(c2ccc3ccccc3n2)Nc2nc3ccccn3c2C1=O | 107%
